Laboratory results from the supplement of paper PMC6555819.

Tests used:
Test in all cases: PBM binding z-score (relative to random genomic background probes); higher = stronger binding; sequences stand for … in GC…GCGATTGACAGCGTAGAATGAAGG
[1] = test system: RARb homodimer (NR concentration 270 nM)
In short: (§1)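 Ligand-free nuclear receptor dimers were applied to custom Agilent 4×180K protein-binding microarrays whose double-stranded probes carried direct-repeat seeds, single-nucleotide variants, half-site ablations and random human genomic background sequences in 34-nt variable regions. Incubation lasted 1 h. Binding z-scores were computed against the random background probes from regression-normalized fluorescence.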

[2] = test system: RARg:RXRa (NR concentration 270 nM, RXRa partner concentration 90 nM)
In short: as §1

[3] = test system: RARg homodimer (NR concentration 270 nM)
In short: as §1

[4] = test system: RXRa DBDmut IVT, anti-RXR (DBD mutation: RXRa K156A/R161A, NR concentration 90 nM)
In short: as §1

[5] = test system: RXRa homodimer (NR concentration 180 nM)
In short: as §1

[6] = test system: THRa:RXRa (NR concentration 90 nM, RXRa partner concentration 90 nM)
In short: as §1

[7] = test system: THRa homodimer (NR concentration 90 nM)
In short: as §1

[8] = test system: VDR homodimer (NR concentration 270 nM)
In short: as §1

Sequence | PBM binding z-score [1] | PBM binding z-score [2] | PBM binding z-score [3] | PBM binding z-score [4] | PBM binding z-score [5] | PBM binding z-score [6] | PBM binding z-score [7] | PBM binding z-score [8]
ATCGAAAGGTCGAGCTGAGTATAGAGAAAGGGAA | 1.8 | 4.17 | 3.96 | 0.849 | 4.35 | 1.96 | -0.857 | 0.148
TCGAGTAGGTTAGGGGTATTCAGAATGGCGTCGA | 0.614 | 0.141 | -0.12 | 0.297 | 0.649 | 0.317 | 0.194 | 0.305
TCTAGCAGGCCAGAGGGTAACTCAAGAGGTACGG | 0.228 | 0.127 | 0.174 | -0.0485 | 0.497 | -0.104 | -0.765 | -0.49
TAGCCTAGGTCAGATCGGGCCAGTTTACGCTATA | 1.83 | 2.54 | 3.36 | -0.346 | 1.21 | 3.76 | 0.0282 | -0.339
CGTCAAAGTTCAAGGTAACGTACCAGAAAGCAGC | 3.97 | 5.35 | 6.14 | 4.5 | 4.54 | 3.12 | 1.39 | 3.21
ATATGTAGCTTAGCTGGGGTCATTCAGACTAGGC | 3.13 | 3.19 | 2.02 | 1.54 | 5.09 | 3.92 | 2.85 | 3.19
GCCACTGGGGCAAAGCAGGTTACCATAAGGTTGG | 1.08 | 0.357 | 0.651 | -0.861 | 0.287 | 2.79 | -0.169 | -0.617
ACTATTAGGTGACTTAGGGCAACCGATACGACGC | 1.39 | 1.18 | 1.29 | 0.234 | 0.903 | 2.76 | 0.89 | -0.344
GTTGCTAGGTCAACTGATGGTCAGCTAAAGCTCG | 3.54 | 5.4 | 5.9 | 1.48 | 3.11 | 3.09 | 1.46 | 0.164
GGAACGAGGGCAAAGTGGATAGCATCTGTCGACG | 1.05 | 1.54 | 1.53 | 2.28 | 1.21 | 0.965 | -0.332 | 1.01
TTACCAAGGGGAAAGGTCGTTGATGCACGCCTTG | 1.72 | 1.92 | 0.864 | 0.0883 | 2.86 | 1.4 | -0.14 | 1.52
CTAGCAAGGTGAACAAGGTCGTTGATTACTATTC | 1.77 | 1.68 | 1.5 | 1.25 | 2.1 | 3.18 | 1.45 | 2.32
AATACAGGGTCACTAGGACAGAGTAGGTACGAAT | 3.32 | 5.16 | 4.79 | 2.9 | 5.5 | 3.64 | 1.72 | 2.97
CGTCCAAGGTCAGCAAGTCAGTGAAAGCGACGTG | 3.99 | 5.01 | 6 | 2.5 | 4.02 | 3.42 | 1.67 | 1.03
CAAACTAGGACAAAGGTCAAAGTCGAGCCAACCA | 4.67 | 6.7 | 5.88 | 2.3 | 7.22 | 4.13 | 1.18 | 2.51
GGAACGAGGGAATTCGAGTTGATAGCATGGCGAT | -0.928 | -0.376 | -0.201 | -0.589 | -0.105 | 0.1 | -1.07 | -0.525
ATCGAAAGGTCGAAGGTGAGTGTACCCACCCGAA | 2.58 | 4.02 | 3.37 | 0.847 | 5.11 | 2.3 | 0.0687 | 0.737
TCTGCTAGGTCAACAATGGTCAGCTAATCTGCTA | 3.37 | 4.13 | 4.92 | 1.33 | 2.64 | 3.08 | 0.805 | -0.0461
TCGAATAGGTTAGTCGGGGCATTCAGCCAACATA | 0.708 | 0.415 | 0.436 | 0.913 | 0.583 | 1.46 | 0.0462 | 0.528
CCAGACAGGTGAATGGTAACTCAGTCTGGTACGC | -0.113 | 0.0397 | 0.189 | -0.0115 | 0.0786 | -0.333 | -0.556 | -0.492
TAGCCTAGGTCATGCGAGCCAGTATAGTGTCGGC | 2.67 | 3.75 | 3.79 | 0.876 | 3.03 | 2.98 | 1.03 | 0.235
GGAACGAGGGCAAAGTAGATAGCATCTGTCGACG | 0.856 | 1.46 | 1.74 | 2.46 | 1.05 | 0.805 | -0.36 | 0.946
CTCGAAAGGTCGTGCTCAGTTGAGTATACCAAAC | 2.57 | 4.35 | 3.63 | 1.71 | 4.77 | 2.66 | 0.251 | 0.971
TCTGCTAGGTCAACGATGGGCAGCTAATCTGCTA | 2.74 | 3.94 | 5.25 | 0.549 | 2.44 | 2.63 | 0.424 | -0.398
ATATTTAGGTTAGCTGGGGTCATTCAGACTAGGC | 3.93 | 4.05 | 3.26 | 2.19 | 5.09 | 5.1 | 4.01 | 6.12
GCTATTAGTCGAAAGGGCAACCGAATGATTCTCG | 2.08 | 1.09 | 1.5 | 0.643 | 0.86 | 0.548 | -0.36 | 0.289
TCGAGTAGGTTAGGGGCAGTCAGAATGGCGTCGA | 1.27 | 0.245 | 0.258 | 0.0348 | 0.203 | 0.742 | 0.229 | 0.0516
GATACAGGGTCAGCTAGAAGCCAGAGTATGGAAA | 2.56 | 4.59 | 4.35 | 1.28 | 4.19 | 2.53 | 0.406 | 0.338
CTAACTAGGTCATTGACAGGACAGTGAATAGTAA | 2.61 | 4.49 | 4.43 | 2.41 | 2.33 | 2.85 | 0.816 | 1.14
